Experimental findings from the supplement of paper PMC10127200 are described below.

Structures can show the parent of a compound that is named as a salt.

The subject of this assay is OVCAR4. The assay can be described thus: Euclidean distance of Cell Painting phenotypic profile (signed KS, 77 features) to DMSO centroid (dimensionless distance); 5 or 10 uM (library dependent); higher = stronger phenotypic change vs DMSO (phenoactivity). Particulars: 48 h. The method in brief: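 Phenoactivity is computed as Euclidean distance to the median vehicle profile. The profiles, drawn from 77 Harmony features scored as signed Kolmogorov-Smirnov statistics versus same-plate vehicle wells, were corrected for plate position, correlation-weighted and replicate-averaged at the top dose. Stained cells were imaged confocally at 20X (9 fields/well) after 48 h with library compounds at 10 or 5 uM, 0.1% DMSO final, in five cancer lines and a healthy fibroblast line.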
`CCNC(=O)CC[C@H](N)C(=O)O` [L-Theanine]: the Euclidean distance was 2.17.

As to `NCCCC[C@H](N[C@@H](CCc1ccccc1)C(=O)O)C(=O)N1CCC[C@H]1C(=O)O` [Lisinopril dihydrate], the Euclidean distance turned out to be 1.51.

`CN(C)CCOC(c1ccccc1)c1ccccc1.Cn1c(=O)c2[nH]c(Cl)nc2n(C)c1=O` [Dimenhydrinate] had an Euclidean distance of 0.863.

The molecule `CC1=C(C(=O)OC(C)C)C(c2cccc([N+](=O)[O-])c2)C(C(=O)OC2CN(C(c3ccccc3)c3ccccc3)C2)=C(N)N1` (stereo unspecified) [Azelnidipine] came in with an Euclidean distance of 2.01.

In the case of `COC1CCN(C(=O)c2cc(Cc3n[nH]c(=O)c4ccccc34)ccc2F)CC1`, the Euclidean distance came to 1.3.

`CCN(CC)CCNC(=O)c1ccc(N)cc1` [Procainamide HCl] registered an Euclidean distance of 1.07.

For the molecule `c1ccc2c(Oc3nc(Nc4ccc(N5CCOCC5)cc4)c4ncn(C5CCCCC5)c4n3)cccc2c1` [Purmorphamine], the Euclidean distance was found to be 1.94.

Molecule `Cc1nc(C#Cc2ccnc(Cl)c2)c(C)n1-c1ccc(OC(F)(F)F)cc1` yielded an Euclidean distance of 1.2.

`O=C1[C@H](CC[C@H](O)c2ccc(F)cc2)[C@@H](c2ccc(O)cc2)N1c1ccc(F)cc1` [Ezetimibe] gave an Euclidean distance of 1.34.

Molecule `CC1(C)S[C@@H]2[C@H](NC(=O)[C@H](N)c3ccccc3)C(=O)N2[C@H]1C(=O)O` [Ampicillin Trihydrate] yielded an Euclidean distance of 1.53.

`Cc1ccc(Sc2cncc3sc(C(N)=O)cc23)cc1` displayed an Euclidean distance of 0.995.
